In PubChem BioAssay (EPA / NIEHS):
Calls of active or inactive are those of the source. The calls were made as follows: active = hit-call score of the fitted dose curve at least 0.9, where 1 is the maximum; inactive = score below 0.9.

Assay: ATG_TA_CIS: Attagene CIS-FACTORIAL HepG2 Assay for human TA Basal Promoter (AID 2282964)
Conditions: HepG2 Attagene CIS-factorial TA basal promoter reporter; actives raise or lower the signal
Protocol: ATG_CIS is a cell-based, multiplexed-readout assay that uses HepG2, a human liver cell line, with measurements taken at 24 hours after chemical dosing in a 24-well plate.ATG_TA_CIS is one of 52 assay component(s) measured or calculated from the ATG_CIS assay. It is designed to make measurements of mRNA induction, a form of inducible reporter, as detected with fluorescence intensity signals by Reverse transcription polymerase chain reaction (RT-PCR) and Capillary electrophoresis technology.Data from the assay component ATG_TA_CIS was analyzed into 1 assay endpoint. This assay endpoint, ATG_TA_CIS, was analyzed with bidirectional fitting relative to DMSO as the negative control and baseline of activity. Using a type of inducible reporter, measures of mRNA for gain or loss-of-signal activity can be used to understand the background control at the transcription factor-level as they relate to the gene . Furthermore, this assay endpoint can be referred to as a secondary readout, because this assay has produced multiple assay endpoints where this one serves a background control function. To generalize the intended target to other relatable targets, this assay endpoint is annotated to the background measurement intended target family, where the subfamily is internal marker.
Human liver HepG2 cells are transiently transfected with multiple reporter transcription units (MRTUs) in 6-well plates using FuGene 6 reagent (Roche; 3 ml FuGene/1 mg DNA). The MRTU constructs are regulated by a cis-regulating element (promoter). […] A major difference between the CIS and TRANS system is that in CIS activities of endogenous TFs are measured, whereas the TRANS assay evaluates changes in activities of exogenous, chimeric NR-Gal4 proteins. […] At the end of 24 hour incubation, total RNA was isolated using TriZol reagent (Invitrogen). The isolated RNA is then reverse-transcribed using oligo(dT) primer and Mo-MLV reverse transcriptase (Invitrogen) with DNAse I (Ambion) treatment for 30 min. The one-tenth of the produced cDNA was amplified by PCR using Taq DNA polymerase (Invitrogen) and two reporter sequence-specific primers. The PCR products were fluorescently labeled by primer extension with 6-arboxyfluorescein (6-FAM) 5'-labeled reporter sequence-specific primer (2 min at 95 C, 20 s at 68 C and 10 min at 72 C) and these products were digested with 5U of HpaI (New England Biolabs) for 2h at 37 C. The fragments were purified using Qiaquick PCR columns (Qiagen), analyzed on an ABI 3130xL genetic analyzer (Applied Biosystems) with peak positions identified by using a set of X-rhodamine (ROX)-labeled MapMarker1000 molecular weight standards (BioVentures). The raw capillary electrophoresis data was processed using Attagraph software (Attagene).

SMILES | outcome | AC50
FC(F)(F)C(F)(F)C(F)(F)C(F)(F)C(F)(F)C(F)(F)I | inactive | –
OC[C@H]1O[C@@](CO)(O[C@H]2O[C@H](CO)[C@@H](O)[C@H](O)[C@H]2O)[C@@H](O)[C@@H]1O | inactive | –
O=S1(=O)CCCO1 | inactive | –
FC(F)C(F)(F)COCC1CO1 (stereo not given) | inactive | –
COc1cc2c(c(OC)c1OC)-c1ccc(OC)c(=O)cc1[C@@H](NC(C)=O)CC2 | inactive | –
COCc1nnc(-c2ccc[n+]([O-])c2)n1-c1c(Cl)c(Cl)cc2[nH]c(=O)c(=O)[nH]c12 | inactive | –
Cc1ccc(S(=O)(=O)NC(=O)NN2CCCCCC2)cc1 | inactive | –
O=C(NO)C1(NS(=O)(=O)c2ccc(Oc3ccc(F)cc3)cc2)CCOCC1 | inactive | –
CCCCCCCC1CCC(=O)O1 (stereo not given) | inactive | –
CC[C@H](C)C(=O)O[C@H]1C[C@H](O)C=C2C=C[C@H](C)[C@H](CC[C@@H](O)C[C@@H](O)CC(=O)O)[C@H]21 | inactive | –
CCc1cccc(CC)c1N | inactive | –
FC(F)(F)COC(OCC(F)(F)F)OCC(F)(F)F | inactive | –
CCCCCCOC(=O)CC(CC(=O)OCCCCCC)(OC(=O)CCC)C(=O)OCCCCCC | inactive | –
O=C(O)CO | inactive | –
OCc1ccccc1 | inactive | –
C[C@@H](Oc1ccc(CNC(=O)c2cccnc2Oc2ccc3c(c2)OCO3)c(F)c1)C(=O)O | inactive | –
Cn1c(=O)c2[nH]cnc2n(C)c1=O | inactive | –
C=CCc1cc(S(=O)(=O)c2ccc(O)c(CC=C)c2)ccc1O | – | 33.4 µM (active)
NCC(F)(F)C(F)(F)C(F)(F)C(F)(F)F | inactive | –
CCOC(N)=O | inactive | –

SMILES | outcome | AC50
c1ccc(C(O[C@@H]2CCCN(CCc3ccc4c(c3)OCO4)C2)c2ccccc2)cc1 | – | 55.3 µM (active)
COc1cc(C(C)C)c2c(c1)S(=O)(=O)N(COc1cc(=O)n3cccc(OCCN4CCCCC4)c3n1)C2=O | inactive | –
NC(=O)N(O)[C@@H]1COc2cc(OCc3ccccc3)ccc21 | inactive | –
COS(C)(=O)=O | inactive | –
O=S(=O)(O)CCC(F)(F)C(F)(F)C(F)(F)C(F)(F)C(F)(F)C(F)(F)F | inactive | –
NC(=O)N1c2ccccc2C=Cc2ccccc21 | inactive | –
CCCCCCCCCCCCCCCCOS(=O)(=O)O | inactive | –
c1ccc2c(c1)-c1cccc3c1c-2cc1ccccc13 | inactive | –
CCOc1ccc2[nH]cc(C(=O)NCc3ccccc3)c(=O)c2n1 | inactive | –
O=C(O)[C@H](O)[C@@H](O)C(=O)O | inactive | –
CCCCCCCCN(C)C | inactive | –
C[C@]12C=CC(=O)C=C1CC[C@H]1[C@@H]3C[C@@H](O)[C@](O)(C(=O)CO)[C@@]3(C)C[C@H](O)[C@@]12F | inactive | –
Nc1ccn([C@@H]2O[C@H](CO)[C@@H](O)[C@@H]2O)c(=O)n1 | inactive | –
CCCCCCCC/C=C\CCCCCCCC(=O)OC[C@@H](O)[C@H]1OC[C@H](O)[C@H]1O | inactive | –
CCCCCCCCCC | inactive | –
S=P(N1CC1)(N1CC1)N1CC1 | inactive | –
O=C(O)c1cccc(C(=O)O)c1 | inactive | –
CC(C)c1nnc2ccc(-c3ocnc3-c3cc(F)ccc3F)cn12 | inactive | –
CC(=O)c1ccccc1 | inactive | –
O=C1CN(N=Cc2ccc([N+](=O)[O-])o2)C(=O)N1 | inactive | –
